# JMJD2A Tudor – blocks the human JMJD2A Tudor domain. O75164. AlphaScreen JMJD2A-Tudor / H3K4me3 peptide binding. Potency, µM (titrated, usually from 114 µM), hits mostly inhibitors. 390,000 compounds, 4.4% hits; also: nearly all actives have a fitted effect of over 50% in size
# Six1-Eya2 inh – blocks human Six1 binding to Eya2 | AlphaScreen GST-Six1/His-Eya2 binding, biochemical; stronger effect = lower value | activity change, % (no concentration beside the values) | 360,000 compounds, 0.56% hits | AID 651725; in the data active = activity change below about -65%; inconclusive = mostly about -30% to -63%
#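 Homogeneous AlphaScreen proximity assay pairing GST-Six1 with His-tagged Eya2 (added as 5X mix: 250 nM and 500 nM) in 50 mM Tris pH 8.0, 300 mM NaCl, 1 mM TCEP. Glutathione donor and nickel acceptor beads; 1 h, 37 °C, dark.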
# BAZ2B inh – inhibitors of human BAZ2B bromodomain; Potency, µM (titrated, usually from 114 µM), most hits filed as inhibitors; AlphaScreen BAZ2B-H3K14Ac peptide displacement; 360,000 compounds, 4.4% hits; Q9UIF8; also: nearly all actives have a fitted effect of over 60% in size
#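 Inhibition is scored as reduced AlphaScreen emission. The BAZ2B/b-H3(5-23)K14Ac complex (50 nM each) in PBS pH 7.4, 0.01% Tween-20 meets compound (up to 110 uM) for 30 min at RT before bead addition.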
# G9a block – inhibitors of human histone lysine methyltransferase G9a; Q96KQ7; G9a H3K9 monomethylation, AlphaScreen, 2 h; Potency, µM (series often up to 102 µM), hits mostly inhibitors; 350,000 compounds, 8.8% hits; AID 504332; also: nearly all actives have a fitted effect of over 75% in size
# Target sequence (Q96KQ7 913-1193 limits assumed): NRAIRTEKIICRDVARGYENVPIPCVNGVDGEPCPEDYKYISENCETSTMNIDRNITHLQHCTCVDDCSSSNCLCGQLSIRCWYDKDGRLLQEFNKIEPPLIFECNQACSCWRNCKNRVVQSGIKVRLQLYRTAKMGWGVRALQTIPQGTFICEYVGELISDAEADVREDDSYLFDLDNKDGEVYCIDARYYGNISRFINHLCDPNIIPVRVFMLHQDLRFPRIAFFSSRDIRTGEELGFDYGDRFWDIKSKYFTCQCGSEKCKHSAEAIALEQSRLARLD
#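 Methyltransferase reactions run at room temperature for 2 h (20 nM enzyme, 500 nM biotin-H3K9 peptide, 20 uM SAM) after a 15 min compound preincubation; product detected by AlphaScreen beads and anti-H3K9me1 antibody.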
# HP1b binding inh – HP1-beta chromodomain-methylated histone interaction inhibition; AID 540317; 390,000 compounds, 0.56% hits; AlphaScreen HP1-beta / biotin-H3K9me3 peptide binding; Potency, µM (titrated, usually from 114 µM), actives largely listed as inhibitors; also: nearly all actives have a fitted effect of over 70% in size
# Target sequence (P83916 whole entry, looked up): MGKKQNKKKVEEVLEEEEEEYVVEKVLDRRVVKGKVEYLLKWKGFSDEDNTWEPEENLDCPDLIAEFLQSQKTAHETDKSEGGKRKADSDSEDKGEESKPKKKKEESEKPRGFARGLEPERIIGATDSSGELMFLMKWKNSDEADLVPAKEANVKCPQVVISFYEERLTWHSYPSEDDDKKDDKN
#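 Compound inhibition of the preformed complex between 50 nM HP1-beta and 50 nM biotinylated H3K9me3 peptide was read by AlphaScreen. Buffer was PBS pH 7.4 with 0.01% Tween-20. Incubations ran 30 min at room temperature, with 10 ug/mL donor/acceptor beads.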
# CtBP-E1A inh – CtBP/E1A binding inhibition. AID 651724. activity change, % (test concentration not listed). AlphaScreen GST-E1A/His-CtBP binding, 1536-well; stronger effect = lower value. 340,000 compounds, 0.49% hits; in the data active = activity change below about -65%; inconclusive = mostly about -30% to -63%
#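 Homogeneous bead-based format: GST-tagged E1A captured on glutathione donor beads, His-tagged CtBP on nickel acceptor beads; compounds precede bead addition by 2 h at 37 °C.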
# Hits are given with their value; - = inactive; ? = inconclusive; . = no result given; [ ] = remark or other dose. A selection: hits, their analogues and other compounds. The true share with any hit is near 10%. Unless noted, calls follow the shape of the dose curve; as a rule, active = well fitted inhibition curve with a large enough effect; inconclusive = small, poorly fitted or top-dose-only effect; inactive = no such curve, though single readings can be large or run the other way.
SMILES,JMJD2A Tudor,Six1-Eya2 inh,BAZ2B inh,G9a block,HP1b binding inh,CtBP-E1A inh
c1ccc2c(OCCCCN3CCCC3)cccc2c1,39.8µM,-,56.2µM,35.5µM,?,.
CCCCN(CC(=O)NCc1ccc(F)cc1)C(=O)c1ccco1,-,-,?,-,-,.
Cn1c(C(=O)NCCCN2CCCC2=O)cc2c(=O)n(C)c3ccccc3c21,-,-,-,-,-,-
CC(C)CC(=O)Nc1ccc(C(=O)COc2ccc(-c3nnco3)cc2)cc1,79µM,-,-,-,-,-
CCCCc1ccc(NC(=O)COc2cccc3c(=O)n(C)ccc23)cc1,-,.,-,-,-,.
COc1ccc(C(CC(=O)N2CCOCC2)c2c(OC)cc(OC)c3c(-c4ccccc4)cc(=O)oc23)cc1 (stereo unspecified),56µM,-,56µM,-,-,-
NC(=O)/C(=C/c1ccco1)NC(=O)c1ccc(Br)o1,?,-,.,.,-,-
C/C(=N/NC(=O)c1sc(NS(=O)(=O)c2ccccc2)nc1C)c1sc(N)nc1C,?,-,?,50µM,-,-
CCOc1ccccc1CNC(=O)CN1C(=O)c2cccnc2Oc2ccc(C)cc21,-,.,-,-,-,.
COc1ccc(OC)c(CNc2ccc3c(c2)nc(C)n3C)c1,-,-,-,35µM,-,-
CC(=O)c1ccc(NC(=O)CCc2nc3sc4c(c3c(=O)[nH]2)CCCC4)cc1,-,-,56µM,?,-,-
O=C(CC1Sc2ccccc2NC1=O)NNc1cc(Cl)ccc1Cl (stereo unspecified),-,-,.,.,-,-
Fc1c(F)c(F)c(/C=N/NC(=S)Nc2cccnc2)c(F)c1F,-,-,-,-[12.7 µM],-,-
COC(=O)C1=C(C)OC(N)=C(C#N)C1c1ccc(OC)c(CSc2ccccn2)c1 (stereo unspecified),-,-,-,15.8µM,-,-
Cc1ccc2c(c1)c(=O)c(C(=O)c1ccccc1)cn2Cc1ccccc1F,?,.,?,-,-,.
CN(C)c1ccc(-c2nn3c(-c4ccccc4Cl)nnc3s2)cc1,-,-,-,-,-,-
Cc1ccc(-n2c(COc3ccccc3)n[nH]c2=S)cc1,-,-,-,7.9µM,-,-
N#Cc1nc(NC2CCCC2)c2ncn(-c3cc(F)cc(F)c3)c2n1,-,.,.,.,.,.
Cc1nc(-c2cccc(S(=O)(=O)N3CCOCC3)c2)cs1,-,-,-,?,-,-
Cc1ccn2c(=O)cc(CSc3nnc(NC(=O)c4ccccc4Cl)s3)nc2c1,-,.,-,-,-,.
CCCCN(C)CCCNC(=O)C1CCN(S(=O)(=O)CCC)CC1,-,.,-,-,-,.
CCC(=O)OCCNc1cc(Sc2nc3ccccc3s2)c2nonc2c1[N+](=O)[O-],-,-,-,2µM,?,-
COCCCNC(=O)c1ccc(-n2c(-c3ccccc3)cc3c2CCC(C)C3)cc1 (stereo unspecified),-,.,-,-,-,.
O=C(Nc1nnc(-c2cccs2)o1)C1CC1,50µM,-,?,50µM,-,-
O=C(COc1ccc(C(=S)N2CCOCC2)cc1Cl)Nc1ccccc1Cl,-,-,-,7.1µM,-,-
SMILES,JMJD2A Tudor,Six1-Eya2 inh,BAZ2B inh,G9a block,HP1b binding inh,CtBP-E1A inh
Cc1ccc(C2c3c(oc4ccccc4c3=O)C(=O)N2CCCN2CCOCC2)o1 (stereo unspecified),14.1µM,-,-,?,-,-
CN(C)c1ccc(O)c2c1C[C@H]1C[C@H]3[C@@H](N(C)C)C(=O)C(C(N)=O)=C(O)[C@]3(O)C(=O)C1=C2O,.,.,.,8.9µM,.,.
CCOCCc1nnc(NC(=O)C(=O)c2cc(C)n(-c3cccc(C)c3)c2C)s1,-,.,-,-,-,.
O=C1C(=O)N(CCCN2CCOCC2)C(c2ccc([N+](=O)[O-])cc2)/C1=C(/O)c1ccc2c(c1)OCO2 (stereo unspecified),-,-,-,50µM,-,-
CC1(C)CC(C)(O)N(Cc2ccccc2)C(=S)N1 (stereo unspecified),-,-,-,-,-,-
CCOC(=O)C1CCN(C(=O)CSc2nc3ncccc3[nH]2)CC1,-,-,-,?,-,.
CCOC(=O)c1c(NC(=O)COC(=O)c2ccncc2)sc(C)c1C,-,-,-,-,-,-
Cc1ccc(-c2csc3nc4c5ccccc5c(NCCCN(C)C)nn4c(=O)c23)cc1,-,-67,-,35µM,-,?
CCOc1cc(/C=C2/NC(=O)N(CC(=O)Nc3cccc(C)c3)C2=O)ccc1OCC(N)=O,56µM,-,-,-,-,-
COc1ccc(C=NNc2nc3ccccc3s2)cc1,-,-,.,.,-,-
CCCNC(=O)c1ccc2snnc2c1,-,-,-,-,-,-
CC(=O)c1ccc(-c2csc3ncnc(Sc4nnnn4C)c23)cc1,-,.,.,.,.,.
CCOC(=O)C(C#N)(Cc1ccc2ccccc2n1)Cc1ccc2ccccc2n1,-,-,.,.,-,-
COc1ccc(-c2cc(-c3n[nH]c(=S)n3-c3cccc4ccccc34)[nH]n2)cc1,?,-,?,35µM,?,-
COc1cc(C(=O)NNC(=S)NCc2ccco2)cc(OC)c1OC,-,-,-,56.2µM,-,-
O=C(NCc1ccccc1)c1sc(=S)n2c1[nH]c(=O)c1ccccc12,?,-,45µM,28µM,-,-
CCc1cc2c(=O)c(-c3ccc4c(c3)OCCO4)c(C)oc2cc1OS(C)(=O)=O,-,-,-,-,-,-
O=c1nc2n(-c3ccccc3F)c3ccccc3cc-2c(=O)[nH]1,-,.,-,-,-,.
CCN(CC)C(=O)C1CCCN(Cc2cccc(F)c2)C1 (stereo unspecified),3.2µM,-,?,?,-,-
NC(=O)c1sc2nc(-c3cccs3)ccc2c1N,-,-,-,35.5µM,-,-
CC(=O)Nc1ccc(S(=O)(=O)Nc2cc([N+](=O)[O-])ccc2C)cc1,10µM,-,-,?,?,-
CN(C)C=NC(=O)c1[nH]c2ccc(Cl)cc2c1-c1ccccc1,-,-,-,-[2.33 µM],-,-
CCOC(=O)N1CCN(S(=O)(=O)CCNC(=O)c2cccc(OC)c2)CC1,-,-,-,50.1µM,-,-
O=C(Nc1nnc(-c2ccco2)s1)C1CCCCC1,-,-,50µM,-,-,-

# Screens as filed in PubChem.
